Reference: PubChem BioAssay
A number with no mark means an inactive call. Rule as the data show it, unless noted: active = inhibition above about 25%; inactive = the rest.

Columns and labels:
[1] = target: Nuclear receptor coactivator 1 (Homo sapiens) (UniProt Q15788); experiment: SRC1 coactivator transcriptional activity inhibitors, confirmation, cell-based, luminescence, quadruplicate (AID 588820;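 active = mean inhibition above 46.68%, the untreated control wells mean plus 3 SD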;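 also: 0% = DMSO wells and 100% = gossypol 36 µM treated wells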); conditions: HEK293 GAL4-SRC1 luciferase reporter, at 3.6 µM, hits give high values
Chain of Nuclear receptor coactivator 1 (Homo sapiens) (Q15788 whole entry, looked up, the tested form may be a part): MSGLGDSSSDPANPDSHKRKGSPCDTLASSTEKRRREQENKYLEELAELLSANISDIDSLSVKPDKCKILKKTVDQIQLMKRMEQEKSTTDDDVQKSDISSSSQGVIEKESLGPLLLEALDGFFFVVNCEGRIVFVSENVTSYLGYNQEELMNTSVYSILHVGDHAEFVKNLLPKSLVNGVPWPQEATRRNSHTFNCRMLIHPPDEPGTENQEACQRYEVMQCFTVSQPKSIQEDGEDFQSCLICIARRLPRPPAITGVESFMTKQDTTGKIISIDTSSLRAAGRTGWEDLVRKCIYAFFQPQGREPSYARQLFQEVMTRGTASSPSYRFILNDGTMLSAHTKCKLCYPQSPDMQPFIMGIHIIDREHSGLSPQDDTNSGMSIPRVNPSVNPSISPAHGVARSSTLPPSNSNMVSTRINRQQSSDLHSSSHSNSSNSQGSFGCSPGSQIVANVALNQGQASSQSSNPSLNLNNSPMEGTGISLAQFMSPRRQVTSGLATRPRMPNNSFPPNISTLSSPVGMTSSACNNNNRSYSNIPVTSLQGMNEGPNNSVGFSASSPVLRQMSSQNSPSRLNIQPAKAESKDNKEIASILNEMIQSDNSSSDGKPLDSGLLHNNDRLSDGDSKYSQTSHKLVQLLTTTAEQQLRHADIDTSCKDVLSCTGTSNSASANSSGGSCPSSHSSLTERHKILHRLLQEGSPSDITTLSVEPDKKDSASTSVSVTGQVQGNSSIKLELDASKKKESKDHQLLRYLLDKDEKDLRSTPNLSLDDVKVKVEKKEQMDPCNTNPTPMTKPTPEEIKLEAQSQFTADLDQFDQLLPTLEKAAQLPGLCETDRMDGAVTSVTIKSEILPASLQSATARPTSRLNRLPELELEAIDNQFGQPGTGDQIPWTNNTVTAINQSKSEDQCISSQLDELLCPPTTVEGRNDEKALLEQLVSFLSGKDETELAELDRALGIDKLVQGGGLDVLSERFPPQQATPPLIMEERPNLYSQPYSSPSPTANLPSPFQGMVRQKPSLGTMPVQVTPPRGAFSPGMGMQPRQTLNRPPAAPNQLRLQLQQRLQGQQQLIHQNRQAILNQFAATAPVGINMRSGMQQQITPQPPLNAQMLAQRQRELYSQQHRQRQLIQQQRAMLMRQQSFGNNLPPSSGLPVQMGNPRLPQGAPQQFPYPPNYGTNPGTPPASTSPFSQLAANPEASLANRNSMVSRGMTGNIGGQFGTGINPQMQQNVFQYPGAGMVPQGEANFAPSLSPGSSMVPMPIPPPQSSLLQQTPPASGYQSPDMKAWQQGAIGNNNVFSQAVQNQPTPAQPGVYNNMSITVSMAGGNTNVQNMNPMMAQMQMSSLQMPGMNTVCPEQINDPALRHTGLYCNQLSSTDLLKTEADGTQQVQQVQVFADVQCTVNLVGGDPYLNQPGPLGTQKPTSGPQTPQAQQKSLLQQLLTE

[2] = VP16 transactivation inhibitors, counter-screen for SRC1 inhibitor project, cell-based, luminescence, high throughput (AID 588824); conditions: cell-based VP16 transactivation luciferase luminescence; at 3.6 µM; hits give high values

| Compound | inhibition [1] [%] | inhibition [2] [%] |
| --- | --- | --- |
| Cc1cc(C)nc(/N=C(\N)Nc2ccc(CC(=O)OC(C)C)cc2)n1 | -11.9 | 16.6 |
| COc1ccc(Cl)cc1NC(=O)CSc1nc(=O)n(CCN(C)C)c2c1CCCC2 | -13.4 | -0.03 |
| O=C(Nc1ccccc1)N1CCCN(c2ccc(C(F)(F)F)cn2)CC1 | -0.62 | -2.54 |
| O=C(COc1ccc(Cl)cc1Cl)NN1C(=O)C2C3C=CC(C3)C2C1=O (configuration not stated) | -1.23 | -10.4 |
| COC(C(=O)Nc1ccc(S(=O)(=O)Nc2ccc(C)c(C)c2)cc1)c1ccccc1 (configuration not stated) | -8.72 | -12.5 |
| CCOC(=O)C1=C(COC(=O)/C=C/c2ccc(OC)c(OC)c2)NC(=O)NC1C (configuration not stated) | -16.4 | -2.04 |
| CN(CC(=O)Nc1c(Cl)cccc1Cl)C(=O)CNC(=O)c1ccc2ccccc2c1 | -23.2 | -11.1 |
| COc1ccccc1NC(=O)CN(c1ccccc1)S(=O)(=O)c1ccccc1 | -16.7 | -7.82 |
| CC(C)(C)OC(=O)N(CCc1ccccc1)Cc1ccc(OCc2cccc(NC(=O)C3CCCC3)c2)cc1 | -0.88 | -7.49 |
| CCNC(=O)C1(C)CCN(C(=O)c2ccc(F)cc2Cl)C1 (configuration not stated) | 4.79 | 3.22 |
| Cc1sc2ncnc(N3CCC(C(=O)N(C)CC(=O)Nc4ccccc4Br)CC3)c2c1C | 5.26 | 13.3 |
